These results are taken from the supplement of paper PMC10338343.

± gives the standard deviation.

The subject of the assay is EfPiwi piRISC loaded with piRNA #1 (26 nt). In words: pre-steady-state target cleavage rate (min^-1); auxiliary factor: 500 nM Ephydatia muelleri Gtsf1; guide: piRNA #1 5'p-UGAGGUAGUAGGUUGUAUAGUAUCCA; MIWI and MILI are mouse PIWI proteins and EfPiwi is from a freshwater sponge; tags in brackets are library labels; higher = faster piRNA-guided slicing of the target. A digest of the protocol: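 In Cleave-'n-Seq, a transcribed, DNA-blocked target RNA library (0.1 nM) was combined with 1 nM active affinity-purified piRISC bearing one synthetic guide, with or without 500 nM GTSF1 partner protein. Reactions ran in HEPES–potassium acetate buffer at 33 °C for 0–8 or 0–960 min. Uncleaved targets were sequenced and normalised to depth and to weakly complementary targets, three trials were pooled, and k3 was capped at 0.0001 min^-1. The pre-steady-state cleavage rate was obtained by fitting a burst-and-steady-state model.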
Consider GGAGACGAUACUAUACAGACCUACUACCUCA, for which the “pre-steady-state target cleavage rate” value worked out at 0.0101 ± 0.0034.

For GGAGACCUAUGAUAACAACCUACUACGCUCA, the “pre-steady-state target cleavage rate” value was under 0.0001.

In the case of GGAGACGAUACUAUACAACCUUCUUCCUCA, the “pre-steady-state target cleavage rate” value was 0.0037 ± 0.0019.

With GGAGACGACUACUAUACAACCUACUACCUCA, the “pre-steady-state target cleavage rate” value was found to be 0.01 ± 0.0046.

As for GGAGACCUAUGAUAUGUUCCUACUCCCUCA, the “pre-steady-state target cleavage rate” value is under 0.0001.

For GGAGUGGAUACUAUACAACCUUGAACCUCA, the “pre-steady-state target cleavage rate” value was determined as 0.00462 ± 0.0029.

In the case of GGAGACGAUACUAUACAAGCCUACUACCUCA, the “pre-steady-state target cleavage rate” value is 0.00444 ± 0.0036.

Consider GGAGAGGAUACUAUACAAUCCUACUACCUCA, for which the “pre-steady-state target cleavage rate” value was found to be 0.00878 ± 0.0059.

For the sequence GGAGACGAUACUAUACAACCUAGAACCUCA, the “pre-steady-state target cleavage rate” value was determined as 0.00278 ± 0.0012.

For the sequence GGAGUGGUUACAAUACAACCUACUACCUCA, the “pre-steady-state target cleavage rate” value amounted to 0.00789 ± 0.0035.

For the sequence GGAGAGGAUACUAUACAACCUACUUCCACA, the “pre-steady-state target cleavage rate” value was determined as 0.00373 ± 0.0022.

As to GGAGACGAUAGUAUACAACCUACUACGUCA, the “pre-steady-state target cleavage rate” value stood at 0.0019 ± 0.0015.

Turning to GGAGACCAUACUAUGCAACCUACUACCUCA, the “pre-steady-state target cleavage rate” value came to 0.0164 ± 0.0068.

In the case of GGAGACGUUACUAUACAACCUAGUACCUCA, the “pre-steady-state target cleavage rate” value was 0.00427 ± 0.0015.

On to GGAGUCGAUACUAUACAACCAACUACCUCA, for which the “pre-steady-state target cleavage rate” value turned out to be 0.00517 ± 0.002.

With GGAGACCUUACUAUACAACCUACUACCUACA, the “pre-steady-state target cleavage rate” value was 0.00473 ± 0.0031.

GGAGACGAUACUAUACGAACCUACUACCUCA: the “pre-steady-state target cleavage rate” value amounted to 0.00658 ± 0.0033.

Regarding GGAGACCAUACUAUACUAACCUACUACCUCA, the “pre-steady-state target cleavage rate” value turned out to be 0.0042 ± 0.0031.

As for GGAGACCAAACUAUACAACCAACUACCUCA, the “pre-steady-state target cleavage rate” value was 0.00588 ± 0.003.

Take GGAGUGGAUACUAUACGAACCUACUACCUCA: the “pre-steady-state target cleavage rate” value was 0.00789 ± 0.0039.

Consider GGAGUGGAUACUAUACAACCUACAAGCUCA, for which the “pre-steady-state target cleavage rate” value amounted to 0.00192 ± 0.0017.

In the case of GGAGACCUAUGAUAUCAACCUACUUCCACA, the “pre-steady-state target cleavage rate” value was under 0.0001.

With GGAGACCAUACUAUACAAGCUAGUACCUCA, the “pre-steady-state target cleavage rate” value turned out to be 0.0032 ± 0.0027.

For GGAGACGUUACUAUAGAACCUACUACCUCA, the “pre-steady-state target cleavage rate” value stood at 0.0026 ± 0.0023.

Turning to GGAGAGGAUACUAUACAACCUAUACCUCA, the “pre-steady-state target cleavage rate” value was 0.00469 ± 0.0024.

On to GGAGACGAUACUAUACAACCUAGUAGCUCA, for which the “pre-steady-state target cleavage rate” value turned out to be 0.00474 ± 0.0023.

Take GGAGUGGAUACUAUACAACCUACUUCGUCA: the “pre-steady-state target cleavage rate” value came to 0.00391 ± 0.0021.

In the case of GGAGACCUAACCUAUACAACCUACUACCUCA, the “pre-steady-state target cleavage rate” value was 0.0868 ± 0.028.

Consider GGAGAGUGAUACUAUACAACCUACUACCUCA, for which the “pre-steady-state target cleavage rate” value came out at 0.171 ± 0.053.

Take GGAGACCAUACUAUACAACCUACUACCCUCA: the “pre-steady-state target cleavage rate” value came to 0.00445 ± 0.0021.

In the case of GGAGACCAUACUAUUCAAGCUACUACCUCA, the “pre-steady-state target cleavage rate” value was determined as 0.00339 ± 0.0032.

For GGAGACCAUACUAUACAACCAACUAGCUCA, the “pre-steady-state target cleavage rate” value was 0.0061 ± 0.0043.

For GGAGUGGAAACUAUACAACCAACUACCUCA, the “pre-steady-state target cleavage rate” value came out at 0.0049 ± 0.0032.

As to GGAGACCUAACUAUACAAACCUACUACCUCA, the “pre-steady-state target cleavage rate” value worked out at 0.00462 ± 0.0028.

For GGAGACGAUAGUAUACAACCUACUACCUCA, the “pre-steady-state target cleavage rate” value worked out at 0.00758 ± 0.0036.

Take GGAGAGGAUACUAUUCAACCUACUACCUCA: the “pre-steady-state target cleavage rate” value was determined as 0.012 ± 0.0057.

Regarding GGAGACCAGUACUAUACAACCUACUACCUCA, the “pre-steady-state target cleavage rate” value turned out to be 0.0152 ± 0.0063.

GGAGACCAUACUAUACAACCUAGUACGUCA: the “pre-steady-state target cleavage rate” value is 0.00483 ± 0.0024.

On to GGAGUGGAUACUAUACAACCUCACUACCUCA, for which the “pre-steady-state target cleavage rate” value was found to be 0.00417 ± 0.0022.

Regarding GGAGAGGAUACUAUACAACCUAGUACCUGA, the “pre-steady-state target cleavage rate” value turned out to be 0.00379 ± 0.0015.
